# Several values for one entry are separate records, joined by “and”; a condition that tells them apart may be missing. Equal entries are not always repeated. About 83,000 compounds went through this panel and 20% of them were active in at least one assay; those are over-represented in the sample as a whole.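 96-well plates, one dose, 48 hours. Percent growth reported; active if below 10.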 Values without a mark were called inactive. Activity calls are given as the source filed them.
# Assays:
# Assay in all cases: NCI-60 one-dose screen, 48 h (100 = growth as untreated, 0 = no growth, -100 = all killed)
# Conditions in all cases: 10 µM unless noted
# [1] = test system: NCI-H23 lung
# [2] = test system: NCI-H226 lung
# [3] = test system: HOP-62 NSCLC
# [4] = test system: NCI-H460 lung
# [5] = test system: HOP-92 NSCLC
# [6] = test system: A549/ATCC NSCLC
# [7] = test system: 786-0 renal
# [8] = test system: COLO 205 colon
# [9] = test system: DU-145 prostate
# [10] = test system: K-562 leukemia
# [11] = test system: MDA-MB-231 breast
# [12] = test system: RXF 393 renal
# [13] = test system: SF-268 CNS
# [14] = test system: SF-295 CNS
# [15] = test system: SF-539 CNS
# [16] = test system: UACC-257 melanoma
# [17] = test system: M14 melanoma
# [18] = test system: NCI-H322M lung
# [19] = test system: NCI-H522 lung
# [20] = test system: MALME-3M melanoma
SMILES,growth [1],growth [2],growth [3],growth [4],growth [5],growth [6],growth [7],growth [8],growth [9],growth [10],growth [11],growth [12],growth [13],growth [14],growth [15],growth [16],growth [17],growth [18] [%],growth [19],growth [20]
COc1cc(C(=O)N/N=C/c2ccc(N(C)C)cc2)cc(OC)c1OC,19.4%,71.9%,49%,3.54% (active),46.8%,18.4%,42.2%,-25.7% (active),0.807% (active),14%,30.2%,26.4%,57.6%,19.1%,14.1%,43.2%,6.72% (active),,,
c1ccc(N(c2ccccc2)c2ccccc2)cc1,,104%,,111%,112%,99%,97.9%,113%,113%,,120%,122%,106%,92%,104%,104%,100%,97.6,95.9%,93.8%
CCC(=O)C(CC)c1cccc(OC)c1 (stereo not given),,102%,122%,107%,97.3%,106%,103%,117%,114%,,111%,107%,120%,100%,115%,100%,101%,101,102%,101%
Cc1ccc(-c2noc(C)n2)cc1,,93.8%,100%,106%,92.1%,93.6%,102%,113%,115%,96.1%,111%,94.2%,111%,95.2%,98.7%,92.9%,110%,,99.3%,108%
Cc1cc(=O)[nH]c(O)c1C#N,103% and 97.6%,103% and 101%,96.6% and 101%,105% and 104%,106% and 52%,102% and 95.3%,97.7% and 98.5%,,112% and 106%,106% and 112%,107% and 109%,106%,109% and 101%,99.6% and 98.5%,97.8% and 105%,99.4% and 103%,,,101% and 96.9%,98% and 103%
OCc1ccccn1,,102%,115%,,108%,,104%,127%,100%,,114%,111%,107%,94.7%,104%,104%,108%,105,94.9%,115%
COc1cc2nc(N3CCN(C(=O)C4COc5ccccc5O4)CC3)nc(N)c2cc1OC (stereo not given),90.1% and 99% and 101%,96.2% and 96.7% and 99.9%,102% and 96.4% and 110%,101% and 98.5% and 117%,148% and 106% and 124%,102% and 88.9%,112% and 93.5% and 99%,,102% and 106%,93.3% and 96.7%,76.3% and 86.2% and 100%,86.4% and 83.4% and 109%,100% and 89.5% and 98.6%,108% and 71.1% and 101%,115% and 89.9% and 102%,101% and 106%,104% and 96.4% and 96.3%,,82.6% and 84.1%,113% and 83.2% and 95.6%
CC(=O)Nc1cccc2c1CCCC2,98% and 96.3%,98.9% and 98.7%,91.8% and 84%,,96.5% and 80.8%,63.6% and 88.1%,95.8% and 96.6%,109% and 101%,107% and 101%,109% and 110%,115% and 110%,101%,95.6% and 103%,94.9% and 100%,107% and 97.8%,67.1% and 102%,94.5% and 101%,,68.7% and 75.3%,103% and 95.5%
CC1=C(/C=C/C(C)=C/C=C/C(C)=C/C(=O)Nc2ccc(O)cc2)C(C)(C)CCC1,,74.3%,88.6%,27.7%,103%,55.9%,52.8%,38.6%,68.4%,,54.5%,60.8%,60.8%,4.64% (active),-32.7% (active),76.7%,53.5%,101,-47.6% (active),76.1%
c1ccc(NCc2ccc3c(c2)OCO3)cc1,100% and 105%,103% and 97.9%,93.7% and 101%,105% and 99.4%,,103% and 95.3%,102% and 96.8%,113% and 102%,111% and 108%,105% and 98.7%,100% and 106%,104% and 95.2%,99.1% and 99.4%,105%,102% and 91.4%,101% and 97.5%,101%,,91.1% and 95.6%,106% and 119%
